Reference: PubChem BioAssay (NCI)
Compounds without any hit were thinned out: in the full panel of roughly 79,000, 15% have a hit. A number with no mark means an inactive call. Active and inactive are the calls of the source. Rule as the data show it: active = growth inhibition above about 70%; inactive = the rest.

Assay: NCI Yeast Anticancer Drug Screen. Data for the rad50 strain (AID 155);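 also: 0% = growth of vehicle-only cultures of the same strain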
Conditions: S. cerevisiae rad50 strain growth inhibition; at 50.0 µM; hits give high values
How it was run: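 Inhibition values express reduced yeast growth in compound-treated cultures relative to vehicle-treated controls.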

Structure (SMILES)	growth inhibition
C1=NC2c3ccccc3Cc3cccc1c32 (stereo not drawn)	95.4% (active)
COc1ccc2c(c1)CN([C@@H](C)[C@H]1CC[C@H]3[C@@H]4CC[C@H]5C[C@@H](O)CC[C@]5(C)[C@H]4CC[C@]13C)CO2	99% (active)
Cc1c(N)nc(C(CC(N)=O)NCC(N)C(N)=O)nc1C(=O)NC(C(=O)NC(C)C(O)C(C)C(=O)NC(C(=O)NCCc1nc(-c2nc(C(=O)NCCCNCCCc3ccccn3)cs2)cs1)C(C)O)C(OC1OC(CO)C(O)C(O)C1OC1OC(CO)C(O)C(OC(N)=O)C1O)c1cnc[nH]1 (stereo not drawn)	92.6% (active)
COc1cc2c(cc1O)-c1c(cnn1-c1ccccc1)CCC2	95.5% (active)
CN(C)CC(CN(C)C)C(=O)c1ccc(Oc2ccc(Cl)cc2)cc1	7.8%
N#CCCN(CCC#N)Cc1c(O)c(O)c(CN(CCC#N)CCC#N)c2ccccc12	61.1%
Cc1cc2c(c([N+](=O)[O-])c1C)C(=O)C(Br)=C(N)C2=O	93.5% (active)
O=C(O)CSC(=S)N1CCCC1	46%
CNC1=C2NC(=O)/C(C)=C\C=C\C(C)C(O)C(C)C(O)C(C)C(OC(C)=O)C(C)C(OC)/C=C/OC3(C)Oc4c(C)c(O)c(c(c4C3=O)C1=O)C2=O (stereo not drawn)	52.3%
O=c1c(Cl)nsnc1Cl	99.6% (active)
CC(NC(=O)OCc1ccccc1)C(=O)NNc1ccccc1Cl (stereo not drawn)	97.5% (active)
O=C(OCc1ccccc1CN1CCOCC1)c1cccc(Br)c1	43.5%
OC(COc1ccc(Cl)cc1)COc1ccc(Cl)cc1	98.4% (active)
Cc1c(-c2ccc(C(=N)N)cc2)oc(-c2ccc(C(=N)N)cc2)c1C	89% (active)
COC(=O)[C@@]12OC[C@]34[C@H]([C@@H](O)[C@@H]1O)[C@@]1(C)CC(=O)C(O)=C(C)[C@@H]1C[C@H]3OC(=O)[C@H](OC(=O)C(Cc1ccccc1)NC(=O)OC(C)(C)C)[C@@H]24 (stereo partly drawn)	85.8% (active)
CCCCCCCCCCCCCCCC(=O)NCC[N+](C)(CC)CC	57.4%
Oc1ccc(CCCCCc2ccc(O)cc2)cc1	99.5% (active)
NN(Cc1ccccc1)c1ccccc1	89.3% (active)
CCOC(=O)c1[nH]cc(C)c1-c1ccc2c(-c3ccccc3)nc3ccccc3n12	44.8%
COC(=O)c1cn(NS(=O)(=O)c2ccc(OC)cc2)cc1C(=O)OC	16.4%

Structure (SMILES)	growth inhibition
CN(C)c1cc2c(cc1[N+](=O)[O-])-c1ccccc1C2O (stereo not drawn)	91.4% (active)
CN(C)CCOc1cc2c(c3ccccc13)-c1ccccc1C2O (stereo not drawn)	98.3% (active)
BrC(Br)([P+](c1ccccc1)(c1ccccc1)c1ccccc1)[P+](c1ccccc1)(c1ccccc1)c1ccccc1	19.1%
CCOCCNc1ncnc2c1cnn2C	-1.1%
C[C@H](CCC1=NCCN1)[C@H]1CC[C@H]2[C@@H]3CC[C@@H]4C[C@H](O)CC[C@]4(C)[C@H]3C[C@H](O)[C@]12C	91.3% (active)
CCOC(=O)C1=C(c2ccccc2)N(C)c2ccccc2S1	75.9% (active)
C(=P(c1ccccc1)(c1ccccc1)c1ccccc1)[P+](c1ccccc1)(c1ccccc1)c1ccccc1.[Br][Cu][Br]	99.2% (active)
COc1ccc(N(C)Sc2ccccc2)cc1	88.2% (active)
COc1ccc(Cc2c(-c3ccc(C)cc3)n[nH]c(=O)c2C2C(=O)N(c3ccccc3)N=C2c2ccccc2)cc1 (stereo not drawn)	97% (active)
N#CSC#CCCC#CSC#N	92.5% (active)
c1ccc2c(c1)OCC(CNCCNCC1COc3ccccc3O1)O2 (stereo not drawn)	72% (active)
CC(C)(C)OC(=O)N[C@H]1CC2(C=C(Cl)C(=O)C(Cl)=C2)OC1=O	86.5% (active)
c1ccc([P+](c2ccccc2)(c2ccccc2)C2CCCC2)cc1	96.8% (active)
COc1ccc2nc(-c3ccc(Cl)cc3)[nH]c2c1	72.7% (active)
CC[C@H](CC[C@@H](C)C1CC[C@H]2[C@@H]3CCC4=CC(=O)CC[C@]4(C)[C@H]3CC[C@]12C)C(C)C (stereo partly drawn)	50.9%
CCOC(=O)N/N=C/c1ccc(N(C)CCC#N)cc1	-12%
CC(Br)C(=O)c1ccc2cc(Cl)c3ccccc3c2c1 (stereo not drawn)	-10.3%
Cc1ccc(-n2cc(-c3ccc(Cl)cc3)c3c(NN)ncnc32)cc1	85.7% (active)
O=C1c2ccccc2C(=O)c2c1ccc(C(=O)O)c2-c1ccc2ccccc2c1	97.3% (active)

Assay: NCI Yeast Anticancer Drug Screen. Data for the mec2-1 strain (AID 157)
Conditions: S. cerevisiae mec2-1 strain, at 5.0 µM (retest, dose inferred, filed as 0.5), hits give high values
How it was run: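 Compounds were applied to mec2-1 yeast cells. Their growth was then compared with that of vehicle-treated cultures to give growth inhibition.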

Structure (SMILES)	growth inhibition
C1=NC2c3ccccc3Cc3cccc1c32 (stereo not drawn)	-3%
COc1ccc2c(c1)CN([C@@H](C)[C@H]1CC[C@H]3[C@@H]4CC[C@H]5C[C@@H](O)CC[C@]5(C)[C@H]4CC[C@]13C)CO2	59%
Cc1c(N)nc(C(CC(N)=O)NCC(N)C(N)=O)nc1C(=O)NC(C(=O)NC(C)C(O)C(C)C(=O)NC(C(=O)NCCc1nc(-c2nc(C(=O)NCCCNCCCc3ccccn3)cs2)cs1)C(C)O)C(OC1OC(CO)C(O)C(O)C1OC1OC(CO)C(O)C(OC(N)=O)C1O)c1cnc[nH]1 (stereo not drawn)	97% (active)
COc1cc2c(cc1O)-c1c(cnn1-c1ccccc1)CCC2	-5%
CN(C)CC(CN(C)C)C(=O)c1ccc(Oc2ccc(Cl)cc2)cc1	60%
N#CCCN(CCC#N)Cc1c(O)c(O)c(CN(CCC#N)CCC#N)c2ccccc12	-1%
Cc1cc2c(c([N+](=O)[O-])c1C)C(=O)C(Br)=C(N)C2=O	79% (active)
O=C(O)CSC(=S)N1CCCC1	2%
CNC1=C2NC(=O)/C(C)=C\C=C\C(C)C(O)C(C)C(O)C(C)C(OC(C)=O)C(C)C(OC)/C=C/OC3(C)Oc4c(C)c(O)c(c(c4C3=O)C1=O)C2=O (stereo not drawn)	-2%
O=c1c(Cl)nsnc1Cl	100% (active)
CC(NC(=O)OCc1ccccc1)C(=O)NNc1ccccc1Cl (stereo not drawn)	9%
O=C(OCc1ccccc1CN1CCOCC1)c1cccc(Br)c1	-4%
OC(COc1ccc(Cl)cc1)COc1ccc(Cl)cc1	-3%
Cc1c(-c2ccc(C(=N)N)cc2)oc(-c2ccc(C(=N)N)cc2)c1C	84% (active)
COC(=O)[C@@]12OC[C@]34[C@H]([C@@H](O)[C@@H]1O)[C@@]1(C)CC(=O)C(O)=C(C)[C@@H]1C[C@H]3OC(=O)[C@H](OC(=O)C(Cc1ccccc1)NC(=O)OC(C)(C)C)[C@@H]24 (stereo partly drawn)	26%
CCCCCCCCCCCCCCCC(=O)NCC[N+](C)(CC)CC	-6%
Oc1ccc(CCCCCc2ccc(O)cc2)cc1	15%
NN(Cc1ccccc1)c1ccccc1	47%
CCOC(=O)c1[nH]cc(C)c1-c1ccc2c(-c3ccccc3)nc3ccccc3n12	7%
COC(=O)c1cn(NS(=O)(=O)c2ccc(OC)cc2)cc1C(=O)OC	-5%

Structure (SMILES)	growth inhibition
CN(C)c1cc2c(cc1[N+](=O)[O-])-c1ccccc1C2O (stereo not drawn)	-1%
CN(C)CCOc1cc2c(c3ccccc13)-c1ccccc1C2O (stereo not drawn)	0%
BrC(Br)([P+](c1ccccc1)(c1ccccc1)c1ccccc1)[P+](c1ccccc1)(c1ccccc1)c1ccccc1	9%
CCOCCNc1ncnc2c1cnn2C	-4%
C[C@H](CCC1=NCCN1)[C@H]1CC[C@H]2[C@@H]3CC[C@@H]4C[C@H](O)CC[C@]4(C)[C@H]3C[C@H](O)[C@]12C	26%
CCOC(=O)C1=C(c2ccccc2)N(C)c2ccccc2S1	4%
C(=P(c1ccccc1)(c1ccccc1)c1ccccc1)[P+](c1ccccc1)(c1ccccc1)c1ccccc1.[Br][Cu][Br]	99% (active)
COc1ccc(N(C)Sc2ccccc2)cc1	18%
COc1ccc(Cc2c(-c3ccc(C)cc3)n[nH]c(=O)c2C2C(=O)N(c3ccccc3)N=C2c2ccccc2)cc1 (stereo not drawn)	99% (active)
N#CSC#CCCC#CSC#N	43%
c1ccc2c(c1)OCC(CNCCNCC1COc3ccccc3O1)O2 (stereo not drawn)	69%
CC(C)(C)OC(=O)N[C@H]1CC2(C=C(Cl)C(=O)C(Cl)=C2)OC1=O	16%
c1ccc([P+](c2ccccc2)(c2ccccc2)C2CCCC2)cc1	-13%
COc1ccc2nc(-c3ccc(Cl)cc3)[nH]c2c1	-5%
CC[C@H](CC[C@@H](C)C1CC[C@H]2[C@@H]3CCC4=CC(=O)CC[C@]4(C)[C@H]3CC[C@]12C)C(C)C (stereo partly drawn)	-8%
CCOC(=O)N/N=C/c1ccc(N(C)CCC#N)cc1	-3%
CC(Br)C(=O)c1ccc2cc(Cl)c3ccccc3c2c1 (stereo not drawn)	5%
Cc1ccc(-n2cc(-c3ccc(Cl)cc3)c3c(NN)ncnc32)cc1	-11%
O=C1c2ccccc2C(=O)c2c1ccc(C(=O)O)c2-c1ccc2ccccc2c1	26%
